# Experimental data taken from PubChem BioAssay (Tox21).
# Inconclusive results are not listed. A number with no mark means an inactive call. Calls of active or inactive are those of the source. Unless noted, calls follow the shape of the full dose curve.
# System: not listed separately
# Test: qHTS assay to identify small molecule agonists of the AP-1 signaling pathway - cell viability counter screen (AID 1159525); also: nearly all actives have a fitted effect of over 55% in size; also: potency is read from the fitted curve at half-maximal effect
# Settings: ME-180 AP-1-bla cells viability, ATP luminescence, 5 h; series mostly up to 76.8 µM; viability change, negative = cytotoxic: at the top concentration
# In short: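 Same-well cytotoxicity counter screen of the Tox21 10K library in ME-180 cells. The readout is ATP-dependent luminescence after 5 h compound treatment. Data are normalised to DMSO and tetra n-octyl ammonium bromide controls.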
Structure (SMILES),"viability change, negative = cytotoxic",Potency
SCc1ccco1,0.176%,–
Cc1ccc(C(=O)Cl)cc1,8.18%,–
O=C(Nc1ccc2[nH]ccc2c1)c1cc2cc(F)ccc2n1Cc1cccc(F)c1,–,27.5 µM (active)
CC(Cl)CN(C)C (stereo not drawn),-8%,–
O=C1C=CC(=O)c2ccccc21,–,15.5 µM (active)
CCCCCCCCCCBr,-13.5%,–
C[CH2][Hg][N]1C(=O)C2C(C1=O)C1(Cl)C(Cl)=C(Cl)C2(Cl)C1(Cl)Cl (stereo not drawn),–,6.57 µM (active)
CC(O)C#N (stereo not drawn),1.73%,–
CN(C)S(=O)(=O)N(SC(F)(Cl)Cl)c1ccccc1,–,34.7 µM (active)
Oc1cccc(-c2ccccc2)c1,-0.856%,–
Cc1cccc(OP(=O)(Oc2cccc(C)c2)Oc2cccc(C)c2)c1,-13.7%,–
CC(C)(C)C(O)C(Oc1ccc(-c2ccccc2)cc1)n1cncn1 (stereo not drawn),-15%,–
CNC(C)Cc1ccc2c(c1)OCO2 (stereo not drawn),0.586%,–
CCOP(=S)(OCC)SCS(=O)(=O)CC,-1.34%,–
CC(C)(COCC1CO1)COCC1CO1 (stereo not drawn),9.25%,–
Nc1ccc(Cl)cc1C(=O)c1ccccc1,-27%,–
OC(Cc1ccccc1Cl)(Cn1cncn1)C1(Cl)CC1 (stereo not drawn),-14.1%,–
NC(=O)CCl,10.2%,–
CC(C)(c1ccc(O)c(-c2ccccc2)c1)c1ccc(O)c(-c2ccccc2)c1,–,17.4 µM (active)
COC(=O)N(C(=O)N1COC2(C(=O)OC)Cc3cc(Cl)ccc3C2=N1)c1ccc(OC(F)(F)F)cc1 (stereo not drawn),-7.8% [at 35.3 µM],–
CC(=O)c1cc(C(C)(C)C)cc2c1CCC2(C)C,-3.95%,–
[Cl][Sn]([c]1ccccc1)([c]1ccccc1)[c]1ccccc1,–,10.4 µM (active)
OC(c1ccc(Cl)cc1)(c1ccc(Cl)cc1)C(Cl)(Cl)Cl,-13.2%,–
CCc1cc(C)cc(CC)c1-c1c(OC(=O)C(C)(C)C)n2n(c1=O)CCOCC2,-7.03%,–
CCCCOP(=O)(CCCC)OCCCC,-0.469%,–
CC(C)C(=O)Cl,2.59%,–
Nc1c(Oc2ccccc2)cc(O)c2c1C(=O)c1ccccc1C2=O,0.121% [at 35.3 µM],–
CCOP(=S)(OCC)SCS(=O)(=O)C(C)(C)C,0.802%,–
COc1ccc(OC)c(C=O)c1,-5.56%,–

# System: not listed separately
# Test: qHTS assay to identify small molecule agonists of the AP-1 signaling pathway (AID 1159526); also: potency is read from the fitted curve at half-maximal effect; as to activation: % is scaled to controls: 0 for no effect and ±100 for the full control effect
# Settings: ME-180 (cervical carcinoma) AP-1-bla reporter, beta-lactamase FRET ratio, 5 h; series mostly up to 76.8 µM; activation: at the top concentration
Structure (SMILES),Potency,activation
O=CC(Br)(Br)Br,7.74 µM (active),–
C[C@@H]1O[C@@H](O[C@@H]2C=C3CC[C@@H]4[C@H](CC[C@]5(C)[C@@H](c6ccc(=O)oc6)CC[C@]45O)[C@@]3(C)CC2)[C@H](O)[C@H](O)[C@H]1O,–,8.67% [at 35.3 µM]
O=C/C(Cl)=C(/Cl)C(=O)O,inactive,–
Cc1cccc(OP(=O)(Oc2cccc(C)c2)Oc2cccc(C)c2)c1,–,4.69%
CCOP(=S)(OCC)SCS(=O)(=O)CC,–,-0.966%
CC(C)(COCC1CO1)COCC1CO1 (stereo not drawn),–,-1.55%
OC(Cc1ccccc1Cl)(Cn1cncn1)C1(Cl)CC1 (stereo not drawn),–,0.611%
NC(=O)c1ccc(N)nc1,–,6%
C[C@]12CC[C@H](O)C[C@H]1CC[C@@H]1[C@@H]2C[C@@H](O)[C@]2(C)[C@@H](C3=CC(=O)OC3)CC[C@]12O,–,0.0017%
CCCCOP(=O)(CCCC)OCCCC,–,-0.524%
CC(C)C(=O)Cl,–,0.224%

# Target: Retinoic acid receptor RXR-alpha (Homo sapiens) (UniProt P19793)
# Sequence (P19793 whole entry, looked up): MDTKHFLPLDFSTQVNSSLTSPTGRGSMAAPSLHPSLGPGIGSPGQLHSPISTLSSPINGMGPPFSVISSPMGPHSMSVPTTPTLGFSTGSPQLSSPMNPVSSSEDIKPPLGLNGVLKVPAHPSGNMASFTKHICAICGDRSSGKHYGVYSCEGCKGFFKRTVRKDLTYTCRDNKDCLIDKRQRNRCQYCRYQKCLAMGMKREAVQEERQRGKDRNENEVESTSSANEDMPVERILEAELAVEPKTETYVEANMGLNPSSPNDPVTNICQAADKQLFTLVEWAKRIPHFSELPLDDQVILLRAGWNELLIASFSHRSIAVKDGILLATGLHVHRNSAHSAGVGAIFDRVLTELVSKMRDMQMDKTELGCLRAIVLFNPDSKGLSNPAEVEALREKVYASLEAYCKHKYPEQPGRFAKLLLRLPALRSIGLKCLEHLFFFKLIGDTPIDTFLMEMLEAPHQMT
# Test: qHTS assay to identify small molecule agonists of the RXR signaling pathway (AID 1159527); also: % is scaled to controls: 0 for no effect and ±100 for the full control effect; nearly all actives have a fitted effect of over 35% in size
# Settings: HEK293T RXRa-UAS-bla, beta-lactamase ratio, 16 h; series mostly up to 76.8 µM; activation: at the top concentration
# In short: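 Reporter activation is measured as beta-lactamase activity via FRET substrate cleavage (emission 460/530 nm) in HEK 293T cells expressing an RXR-alpha-driven bla construct, following 16 hr compound exposure at 37 C.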
row,Structure (SMILES),activation
1,Cc1ccc(C(=O)Cl)cc1,-0.14%
2,CCCCCCCCCCBr,3.96%
3,CC(O)C#N (stereo not drawn),-0.0252%
4,Oc1cccc(-c2ccccc2)c1,-2.7%
5,Cc1cccc(OP(=O)(Oc2cccc(C)c2)Oc2cccc(C)c2)c1,-15.4%
6,CCOP(=S)(OCC)SCS(=O)(=O)CC,-5.12%
7,CC(C)(COCC1CO1)COCC1CO1 (stereo not drawn),-3.57%
8,Nc1ccc(Cl)cc1C(=O)c1ccccc1,-11.4%
9,OC(Cc1ccccc1Cl)(Cn1cncn1)C1(Cl)CC1 (stereo not drawn),0.174%
10,NC(=O)CCl,-7.53%
11,CCc1cc(C)cc(CC)c1-c1c(OC(=O)C(C)(C)C)n2n(c1=O)CCOCC2,7.11%
12,CCCCOP(=O)(CCCC)OCCCC,-3.91%
13,CC(C)C(=O)Cl,1.41%
14,Nc1c(Oc2ccccc2)cc(O)c2c1C(=O)c1ccccc1C2=O,6.49% [at 35.3 µM]
15,CCOP(=S)(OCC)SCS(=O)(=O)C(C)(C)C,-7.94%
16,COc1ccc(OC)c(C=O)c1,-19.1%

# System: not listed separately
# Test: qHTS assay to identify small molecule agonists of the RXR signaling pathway - cell viability counter screen (AID 1159529; active = well fitted cell-killing curve with a large enough effect in the repeat runs; also: nearly all actives have a fitted effect of over 50% in size; also: potency is read from the fitted curve at half-maximal effect; as to activity change, negative = cytotoxicity: % is scaled to controls: 0 for no effect and ±100 for the full control effect)
# Settings: RXR-alpha-bla HEK293T viability, CellTiter-Glo, 16 h; series mostly up to 76.8 µM; activity change, negative = cytotoxicity: at the top concentration
# In short: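 Tox21 10K compounds were tested for cytotoxicity against GeneBLAzer RXR-alpha HEK 293T cells grown in 2% charcoal-stripped FBS. Exposure lasted 16 hr at 37 C, 5% CO2; viability read by CellTiter-Glo luminescence.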
Structure (SMILES),"activity change, negative = cytotoxicity",Potency
SCc1ccco1,6.68%,–
Cc1ccc(C(=O)Cl)cc1,-10.6%,–
CC(Cl)CN(C)C (stereo not drawn),-6.99%,–
O=C1C=CC(=O)c2ccccc21,–,9.77 µM (active)
CCCCCCCCCCBr,-16%,–
N#CCCC(Br)(C#N)CBr (stereo not drawn),–,38.9 µM (active)
O=C/C(Cl)=C(/Cl)C(=O)O,–,inactive
C[CH2][Hg][N]1C(=O)C2C(C1=O)C1(Cl)C(Cl)=C(Cl)C2(Cl)C1(Cl)Cl (stereo not drawn),–,4.14 µM (active)
Clc1ccc(CSC(Cn2ccnc2)c2ccc(Cl)cc2Cl)cc1 (stereo not drawn),–,26.8 µM (active)
CC(O)C#N (stereo not drawn),0.0221%,–
CN(C)S(=O)(=O)N(SC(F)(Cl)Cl)c1ccccc1,–,21.9 µM (active)
Oc1cccc(-c2ccccc2)c1,-6.24%,–
Cc1cccc(OP(=O)(Oc2cccc(C)c2)Oc2cccc(C)c2)c1,-9.61%,–
CC(C)(C)C(O)C(Oc1ccc(-c2ccccc2)cc1)n1cncn1 (stereo not drawn),–,54.9 µM (active)
CCOP(=S)(OCC)SCS(=O)(=O)CC,0.0368%,–
CC(C)(COCC1CO1)COCC1CO1 (stereo not drawn),-0.768%,–

Structure (SMILES),"activity change, negative = cytotoxicity",Potency
Nc1ccc(Cl)cc1C(=O)c1ccccc1,-21.8%,–
OC(Cc1ccccc1Cl)(Cn1cncn1)C1(Cl)CC1 (stereo not drawn),-2.83%,–
NC(=O)CCl,5.31%,–
NC(=O)c1ccc(N)nc1,–,13.8 µM (active)
O=[N+]([O-])c1cc([N+](=O)[O-])c2ccccc2c1,-16.1%,–
CC(C)(c1ccc(O)c(-c2ccccc2)c1)c1ccc(O)c(-c2ccccc2)c1,–,24.5 µM (active)
COC(=O)N(C(=O)N1COC2(C(=O)OC)Cc3cc(Cl)ccc3C2=N1)c1ccc(OC(F)(F)F)cc1 (stereo not drawn),0.0189% [at 35.3 µM],–
CC(=O)c1cc(C(C)(C)C)cc2c1CCC2(C)C,-8.69%,–
[Cl][Sn]([c]1ccccc1)([c]1ccccc1)[c]1ccccc1,–,0.585 µM (active)
OC(c1ccc(Cl)cc1)(c1ccc(Cl)cc1)C(Cl)(Cl)Cl,10.5%,–
CCc1cc(C)cc(CC)c1-c1c(OC(=O)C(C)(C)C)n2n(c1=O)CCOCC2,-9.03%,–
CCCCOP(=O)(CCCC)OCCCC,-8.12%,–
CC(C)C(=O)Cl,12.2%,–
Nc1c(Oc2ccccc2)cc(O)c2c1C(=O)c1ccccc1C2=O,-11.9% [at 35.3 µM],–
CCOP(=S)(OCC)SCS(=O)(=O)C(C)(C)C,-23%,–
COc1ccc(OC)c(C=O)c1,-0.246%,–
